PubChem BioAssay (NCATS)
Inconclusive results are not listed. The source made the active and inactive calls. Unless noted, calls follow the shape of the dose curve; as a rule, active = well fitted cell-killing curve with a large enough effect; inconclusive = small, poorly fitted or top-dose-only effect; inactive = flat fitted curve, though single readings scatter.

Key:
[1] = Cell Viability - LYMP2-025 (AID 976);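 also: series mostly up to about 92 µM; plate controls were DMSO only for no effect and tetraoctylammonium bromide control for full effect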
Method in brief: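 CellTiter-Glo luminescence (cellular ATP) after 24 h compound exposure at 37 C; LYMP2-025 human lymphoblastoid cells, 2500/well, complete medium. Tetraoctylammonium bromide positive control. AC50 by Hill equation fit of qHTS concentration-response.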

[2] = Cell Viability - LYMP2-002 (AID 977);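 also: series mostly up to about 92 µM; plate controls were DMSO only for no effect and 92 µM tetraoctylammonium bromide for full effect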
Method in brief: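 Human lymphoblastoid cells, 2500/well, complete medium; 5 h 37 C settle; compound 24 h 37 C; CellTiter-Glo, 30 min RT; luminescence. Decrease in ATP = cytotoxicity; AC50 via Hill equation.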

[3] = Cell Viability - LYMP2-006 (AID 978);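 also: series mostly up to about 92 µM; cells exposed to compound for 24 hours; % is scaled to controls: 0 for no effect and ±100 for the full control effect; nearly all actives have a fitted effect of over 60% in size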
Method in brief: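 Concentration-dependent loss of intracellular ATP in a human lymphoblastoid line after 24 hr treatment at 37 C was measured by CellTiter-Glo luminescence, with AC50 values obtained from standard Hill-equation modelling.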

[4] = Cell Viability - LYMP2-007 (AID 979);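 also: cells exposed to compound for 24 h before reading; 0% = DMSO only and the negative end = 92 µM tetraoctylammonium bromide; nearly all actives have a fitted effect of over 60% in size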
Method in brief: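 qHTS cytotoxicity: 2500 cells/well, 5 hr 37 C settle, compound 24 hr 37 C, CellTiter-Glo 30 min RT, luminescence. Decrease in ATP = toxicity. AC50 by standard Hill equation; tetraoctylammonium bromide positive control.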

[5] = Cell Viability - LYMP2-008 (AID 980); also: % is scaled to controls: 0 for no effect and ±100 for the full control effect; nearly all actives have a fitted effect of over 60% in size
Method in brief: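 Luminescent ATP read-out (CellTiter-Glo, 30 min RT) after 24 hr compound exposure at 37 C of human lymphoblastoid cells in complete medium. Decrease in ATP taken as cytotoxicity; AC50 derived by standard Hill fit of qHTS concentration-response data.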

[6] = Cell Viability - LYMP2-010 (AID 981);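 also: cells exposed to compound for 24 hours at 37 °C; % is scaled to controls: 0 for no effect and ±100 for the full control effect; nearly all actives have a fitted effect of over 55% in size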
Method in brief: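 qHTS cytotoxicity, 1536-well: 2500 cells/well, 5 hr settle, 24 hr compound at 37 C, CellTiter-Glo 30 min RT, luminescence read. Decrease in ATP = toxicity; AC50 via standard Hill equation. Positive control tetraoctylammonium bromide.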

[7] = Cell Viability - LYMP2-012 (AID 982);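 also: cellular ATP by luciferase luminescence where a drop means cytotoxicity; cells exposed to compound for one day before reading; 0% = DMSO only and full loss = 92 µM tetraoctylammonium bromide; nearly all actives have a fitted effect of over 55% in size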
[8] = Cell Viability - LYMP2-014 (AID 983);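 also: series mostly up to about 92 µM; plate controls were DMSO only for no effect and 92 µM tetraoctylammonium bromide for full effect; nearly all actives have a fitted effect of over 50% in size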
Method in brief: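 2500 cells/well, 5 hr 37 C; cpd 24 hr 37 C, complete medium; CellTiter-Glo 30 min RT, luminescence; ATP loss = toxicity; AC50 via Hill eqn; tetraoctylammonium bromide positive control.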

[9] = Cell Viability - LYMP2-016 (AID 984);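 also: cells exposed to compound for 24 hours at 37 °C; % is scaled to controls: 0 for no effect and ±100 for the full control effect; nearly all actives have a fitted effect of over 55% in size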
Method in brief: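 Acute toxicity in a Coriell human lymphoblastoid line is scored as loss of intracellular ATP over 24 h of treatment in complete medium. CellTiter-Glo signal is fitted across concentrations with the Hill equation to give AC50.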

[10] = Cell Viability - LYMP2-018 (AID 985);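 also: plate controls were DMSO only for no effect and tetraoctylammonium bromide at 92 µM for full effect; nearly all actives have a fitted effect of over 50% in size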
Method in brief: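 2500 cells/well; 5 hr 37 C; cmpd 24 hr 37 C, complete medium; CellTiter-Glo 30 min RT; luminescence. Tetraoctylammonium bromide positive control. AC50 via Hill fit.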

[11] = Cell Viability - LYMP2-020 (AID 986);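 also: series mostly up to about 92 µM; plate controls were DMSO only for no effect and tetraoctylammonium bromide at 92 µM for full effect; nearly all actives have a fitted effect of over 55% in size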
Method in brief: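 qHTS, 2500 cells/well; 5 hr then 24 hr compound exposure, 37 C; CellTiter-Glo luminescence after 30 min RT; ATP decrease taken as cytotoxicity; AC50 via Hill equation; tetraoctylammonium bromide positive control.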

[12] = Cell Viability - LYMP2-022 (AID 987)
Method in brief: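 Luminescent ATP read-out (CellTiter-Glo, 30 min, RT) after 24 hr, 37 C compound exposure of 2500 human lymphoblastoid cells/well in complete medium. Cytotoxicity taken as concentration-dependent ATP loss; AC50 from standard Hill equation.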

[13] = Cell Viability - LYMP2-024 (AID 988);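 also: plate controls were DMSO only for no effect and 92 µM tetraoctylammonium bromide for full effect; nearly all actives have a fitted effect of over 60% in size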
Method in brief: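 ATP-based luminescence (CellTiter-Glo, 30 min RT) after 24 h compound exposure at 37 C of 2500 lymphoblastoid cells/well; decrease in ATP taken as cytotoxicity. qHTS concentration-response fitted to standard Hill equation for AC50.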

[14] = Cell Viability - LYMP2-026 (AID 989); also: % is scaled to controls: 0 for no effect and ±100 for the full control effect; nearly all actives have a fitted effect of over 50% in size
Method in brief: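 qHTS cytotoxicity: 2500 cells/well, 5 hr 37 C, compound 24 hr 37 C, CellTiter-Glo 30 min RT, luminescence. Tetraoctylammonium bromide positive control. AC50 via standard Hill fit.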

[15] = Cell Viability - LYMP1-002 - Assay at 40 hr (AID 994)
Method in brief: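 qHTS cytotoxicity; 2500 cells/well, 5 hr 37 C settle, compound 40 hr 37 C. CellTiter-Glo, 30 min RT, luminescence (ATP). Concentration-response, Hill fit → AC50. Pos. ctrl tetraoctylammonium bromide.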

[16] = qHTS Assay for Identification of Small Molecule Inducers of Hypoxia Response (AID 2120; active = well fitted curve in the direction sought with a large enough effect in the signal ratio, with a control signal flat, not every such curve was filed as active; the % refers to the signal ratio; also: 0% is about no effect)
Method in brief: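 Read-out: CCF4 FRET emission ratio 460nm/530nm (excitation 405nm), converted to %Activity, with AC50 fitted across a compound titration. ME-180 cells carried an HRE-driven beta-lactamase reporter; compound exposure 17 h, 37 degrees C.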

[17] = molecular target: Estrogen receptor (Homo sapiens) (UniProt P03372); assay: qHTS assay for small molecule antagonists of estrogen receptor alpha signaling (AID 588513; active = well fitted curve in the direction sought with a large enough effect in the signal ratio, with a control signal flat, not every such curve was filed as active; the % refers to the signal ratio; also: % is scaled to controls: 0 for no effect and ±100 for the full control effect)
Method in brief: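 Cells were plated at 5000/well and incubated 4 h at 37 C. Compounds were added as 1:2 dilution series, duplicates. 17-beta-estradiol (0.5nM final) was added for 18 h before CCF4 detection.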

[18] = molecular target: Estrogen receptor (Homo sapiens) (UniProt P03372); assay: qHTS assay for small molecule agonists of estrogen receptor alpha signaling (AID 588514; calls by dose curve;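 also: 0% = vehicle only and 100% = reference agonist; nearly all actives have a fitted effect of over 70% in size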)
Method in brief: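 Read-out: CCF4 fluorescence from a beta-lactamase reporter in ER-alpha-UAS-bla HEK 293 cells after 18 hrs of compound exposure at 37 C. Normalized to 20 nM 17-beta-estradiol (100%) and DMSO (0%).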

[19] = molecular target: Androgen receptor (Homo sapiens) (UniProt P10275); assay: qHTS assay for small molecule agonists of androgen receptor signaling (AID 588515; active = well fitted curve in the direction sought with a large enough effect in the signal ratio, with a control signal flat; the % refers to the signal ratio; also: % is scaled to controls: 0 for no effect and ±100 for the full control effect); conditions: AR-UAS-bla HEK293, beta-lactamase ratio, agonist 16 h; active compounds read high
Method in brief: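 Stimulation of an AR-responsive β-lactamase reporter in GripTite HEK293 cells was measured after 16 h compound exposure at 37 °C, via CCF4 fluorescence after 2 h RT. EC50 from Hill fits, normalized to R1881 at 30 nM.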

[20] = Cell Viability - LYMP1-002 - Assay at 24 hr (AID 993); also: % is scaled to controls: 0 for no effect and ±100 for the full control effect
Method in brief: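 CellTiter-Glo luminescence (intracellular ATP) after 24 h compound exposure, 37 C, in LYMP1-002 human lymphoblastoid cells; decreased ATP taken as cytotoxicity. AC50 from standard Hill fit of concentration-response curves.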

Sequence of Estrogen receptor (Homo sapiens) (P03372 whole entry, looked up): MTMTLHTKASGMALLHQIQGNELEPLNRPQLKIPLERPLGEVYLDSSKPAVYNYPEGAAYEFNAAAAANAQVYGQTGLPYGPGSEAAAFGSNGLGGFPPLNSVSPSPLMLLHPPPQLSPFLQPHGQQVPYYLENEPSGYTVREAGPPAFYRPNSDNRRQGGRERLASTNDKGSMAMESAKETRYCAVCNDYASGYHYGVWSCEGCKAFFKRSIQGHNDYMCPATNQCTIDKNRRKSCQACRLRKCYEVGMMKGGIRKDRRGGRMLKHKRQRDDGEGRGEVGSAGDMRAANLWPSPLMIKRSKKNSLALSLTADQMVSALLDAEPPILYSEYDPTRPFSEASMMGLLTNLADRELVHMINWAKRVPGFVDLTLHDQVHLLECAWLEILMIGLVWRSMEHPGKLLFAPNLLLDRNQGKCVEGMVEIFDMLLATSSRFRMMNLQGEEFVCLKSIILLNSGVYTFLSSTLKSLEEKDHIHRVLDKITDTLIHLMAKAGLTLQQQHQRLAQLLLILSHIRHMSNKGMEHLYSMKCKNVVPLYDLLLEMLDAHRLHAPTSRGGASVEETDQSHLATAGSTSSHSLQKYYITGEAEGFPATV
Sequence of Androgen receptor (Homo sapiens) (P10275 whole entry, looked up): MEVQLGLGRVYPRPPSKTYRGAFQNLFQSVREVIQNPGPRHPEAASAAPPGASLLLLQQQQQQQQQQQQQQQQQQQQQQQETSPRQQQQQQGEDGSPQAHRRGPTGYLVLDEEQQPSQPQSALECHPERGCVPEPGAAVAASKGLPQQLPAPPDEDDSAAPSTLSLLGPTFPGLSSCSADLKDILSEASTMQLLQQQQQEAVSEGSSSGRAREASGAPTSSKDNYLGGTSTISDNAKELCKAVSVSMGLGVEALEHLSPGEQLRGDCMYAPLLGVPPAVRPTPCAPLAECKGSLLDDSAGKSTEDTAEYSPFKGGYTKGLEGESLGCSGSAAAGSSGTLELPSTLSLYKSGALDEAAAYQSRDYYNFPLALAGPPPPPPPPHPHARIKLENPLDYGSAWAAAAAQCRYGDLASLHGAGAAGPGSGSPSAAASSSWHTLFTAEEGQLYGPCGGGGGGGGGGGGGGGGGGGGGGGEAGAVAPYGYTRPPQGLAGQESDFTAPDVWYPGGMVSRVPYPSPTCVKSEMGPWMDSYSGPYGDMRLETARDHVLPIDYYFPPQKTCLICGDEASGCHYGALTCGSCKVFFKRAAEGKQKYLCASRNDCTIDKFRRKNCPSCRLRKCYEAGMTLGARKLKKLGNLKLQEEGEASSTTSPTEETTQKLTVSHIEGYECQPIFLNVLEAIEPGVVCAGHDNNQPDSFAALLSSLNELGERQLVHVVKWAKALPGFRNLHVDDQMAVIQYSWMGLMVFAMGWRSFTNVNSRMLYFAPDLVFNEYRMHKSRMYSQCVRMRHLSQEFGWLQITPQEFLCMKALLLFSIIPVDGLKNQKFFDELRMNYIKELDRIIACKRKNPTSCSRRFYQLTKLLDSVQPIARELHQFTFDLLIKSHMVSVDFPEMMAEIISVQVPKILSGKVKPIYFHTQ

CCOc1ccc(NC(C)=O)cc1N
inactive: Potency [1] | Potency [2] | Potency [3] | Potency [4] | Potency [5] | Potency [6] | Potency [7] | Potency [8] | Potency [9] | Potency [10] | Potency [11] | Potency [12] | Potency [13] | outcome [14] | Potency [15] | outcome [16] | outcome [17] | Potency [18] | activation [19] 0.896%

Cc1ccc(C#N)cc1
inactive: Potency [1] | Potency [2] | Potency [3] | Potency [4] | Potency [5] | Potency [6] | Potency [7] | Potency [8] | Potency [9] | Potency [10] | Potency [11] | Potency [12] | Potency [13] | outcome [14] | Potency [20] | Potency [15] | outcome [16] | outcome [17] | Potency [18]

O=C(O)CCSSCCC(=O)O
inactive: Potency [1] | Potency [2] | Potency [3] | Potency [4] | Potency [5] | Potency [6] | Potency [7] | Potency [8] | Potency [9] | Potency [10] | Potency [11] | Potency [12] | Potency [13] | outcome [14] | Potency [15] | outcome [16] | outcome [17] | Potency [18] | activation [19] -2.34%

FC(F)(F)c1cccc(Cl)c1
inactive: Potency [1] | Potency [2] | Potency [3] | Potency [4] | Potency [5] | Potency [6] | Potency [7] | Potency [8] | Potency [9] | Potency [10] | Potency [11] | outcome [14] | Potency [20] | Potency [15] | outcome [16] | outcome [17] | Potency [18] | activation [19] 4.73%

Nc1cc(Cl)c(N)c(Cl)c1
inactive: Potency [1] | Potency [2] | Potency [3] | Potency [4] | Potency [5] | Potency [6] | Potency [7] | Potency [8] | Potency [9] | Potency [10] | Potency [11] | Potency [12] | Potency [13] | outcome [14] | Potency [20] | Potency [15] | outcome [16] | outcome [17] | Potency [18]

ClCCl
inactive: Potency [1] | Potency [2] | Potency [3] | Potency [4] | Potency [5] | Potency [6] | Potency [7] | Potency [10] | Potency [11] | outcome [14] | Potency [20] | Potency [15] | outcome [16] | outcome [17] | Potency [18] | activation [19] 2.05%

Cc1cccc(C(=O)O)c1
inactive: Potency [1] | Potency [2] | Potency [3] | Potency [4] | Potency [5] | Potency [6] | Potency [7] | Potency [8] | Potency [9] | Potency [10] | Potency [11] | Potency [12] | Potency [13] | Potency [20] | Potency [15] | outcome [16] | outcome [17] | Potency [18] | activation [19] -5.05%

Cc1ccc(CO)cc1
inactive: Potency [1] | Potency [2] | Potency [3] | Potency [4] | Potency [5] | Potency [6] | Potency [7] | Potency [8] | Potency [9] | Potency [10] | Potency [11] | Potency [12] | Potency [13] | Potency [20] | Potency [15] | outcome [16] | outcome [17] | Potency [18]

CCC(O)C(C)(C)C (stereo unspecified)
inactive: Potency [1] | Potency [2] | Potency [3] | Potency [4] | Potency [5] | Potency [6] | Potency [7] | Potency [8] | Potency [9] | Potency [10] | Potency [11] | Potency [12] | outcome [14] | Potency [20] | Potency [15] | outcome [16] | outcome [17] | Potency [18]

C=C(C)C(=O)OCC(C)O (stereo unspecified)
inactive: Potency [1] | Potency [2] | Potency [3] | Potency [4] | Potency [5] | Potency [6] | Potency [7] | Potency [8] | Potency [9] | Potency [10] | Potency [11] | Potency [12] | Potency [13] | outcome [14] | Potency [15] | outcome [16] | outcome [17] | Potency [18]

C=C(C)OC(C)=O
inactive: Potency [1] | Potency [2] | Potency [3] | Potency [4] | Potency [5] | Potency [6] | Potency [7] | Potency [8] | Potency [9] | Potency [10] | Potency [11] | Potency [12] | Potency [13] | outcome [14] | Potency [20] | Potency [15] | outcome [16] | outcome [17] | Potency [18]

CCc1ccccc1O
inactive: Potency [1] | Potency [2] | Potency [3] | Potency [4] | Potency [5] | Potency [6] | Potency [7] | Potency [8] | Potency [9] | Potency [11] | Potency [12] | Potency [13] | outcome [14] | Potency [20] | Potency [15] | outcome [16] | outcome [17] | Potency [18]

C=Cc1ccccc1C=C
inactive: Potency [1] | Potency [2] | Potency [3] | Potency [4] | Potency [5] | Potency [6] | Potency [7] | Potency [8] | Potency [11] | Potency [12] | Potency [13] | outcome [14] | Potency [20] | Potency [15] | outcome [16] | outcome [17] | Potency [18]

Cc1ccc2ncccc2c1
inactive: Potency [1] | Potency [2] | Potency [3] | Potency [4] | Potency [5] | Potency [6] | Potency [7] | Potency [8] | Potency [9] | Potency [11] | Potency [13] | outcome [14] | Potency [20] | Potency [15] | outcome [16] | outcome [17] | Potency [18]

COc1cccc2sc(N)nc12
inactive: Potency [1] | Potency [2] | Potency [3] | Potency [4] | Potency [5] | Potency [6] | Potency [7] | Potency [8] | Potency [9] | Potency [10] | Potency [11] | outcome [14] | Potency [15] | outcome [16] | outcome [17] | Potency [18]

NC(=O)c1ccccc1[N+](=O)[O-]
inactive: Potency [1] | Potency [2] | Potency [3] | Potency [4] | Potency [5] | Potency [6] | Potency [7] | Potency [8] | Potency [9] | Potency [10] | Potency [11] | Potency [12] | Potency [13] | outcome [14] | Potency [20] | Potency [15] | outcome [16] | outcome [17] | Potency [18]

CCCCCCC(=O)O
inactive: Potency [1] | Potency [2] | Potency [3] | Potency [4] | Potency [5] | Potency [6] | Potency [7] | Potency [8] | Potency [11] | Potency [12] | Potency [13] | outcome [14] | Potency [20] | Potency [15] | outcome [16] | outcome [17] | Potency [18]
